Test results from PubChem BioAssay (Tox21).
Inconclusive results are not listed. Activity calls are given as the source filed them. The call rests on the fitted dose curve; in most records, active means well fitted inhibition curve with a large enough effect in the repeat runs; inconclusive means weak or mixed curves, or effect the other way; inactive means no such curve, though single readings can be large or run the other way.

biological target: Nuclear receptor subfamily 1 group I member 3 (Homo sapiens) (UniProt Q14994); assay: qHTS assay to identify small molecule antagonists of the constitutive androstane receptor (CAR) signaling pathway (AID 1224838); conditions: HepG2-CYP2B6-hCAR luciferase, CITCO-stimulated, 24 h; series mostly up to 92.4 µM; activity, negative = inhibition: at the top concentration;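 further: HepG2 cells stably expressing hCAR with CYP2B6 luciferase reporter stimulated by CITCO; nearly all actives have a fitted effect of over 40% in size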
Sequence (Q14994 whole entry, looked up): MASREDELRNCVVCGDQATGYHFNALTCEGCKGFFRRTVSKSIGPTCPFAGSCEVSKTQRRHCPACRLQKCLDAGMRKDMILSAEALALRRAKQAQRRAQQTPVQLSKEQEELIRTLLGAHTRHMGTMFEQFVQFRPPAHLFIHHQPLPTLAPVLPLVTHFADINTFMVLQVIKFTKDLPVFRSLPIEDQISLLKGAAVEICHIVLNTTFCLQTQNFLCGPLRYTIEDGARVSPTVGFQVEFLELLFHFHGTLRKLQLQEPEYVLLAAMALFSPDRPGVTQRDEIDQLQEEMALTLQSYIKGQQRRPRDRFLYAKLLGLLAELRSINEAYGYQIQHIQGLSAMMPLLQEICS
Source text: U.S. Tox21 Program National Center for Advancing Translational Sciences [NCATS] NIH Chemical Genomics Center [NCGC] U.S. Environmental Protection Agency [EPA] National Institutes of Environmental Health Sciences [NIEHS] National Toxicology Program [NTP] U.S. Food and Drug Administration [FDA] Tox21 Assay Overview: The constitutive androstane receptor (CAR) is a nuclear receptor which regulates multiple drug metabolizing enzymes (DMEs) and transporters. Activating CAR will generally increase the transcription and subsequent translation of CYP2B6 and CYP3A4. These two DMEs represent about 50% of the drug metabolizing potential in the body. When CAR is deactivated, the metabolizing potential in the body will decrease, subsequently increasing the toxicity in the body or lowering the therapeutic potential of a pro-drug. Recently, there have also been studies performed indicating CARs role in energy metabolism and cancer therapy. Therefore, inhibiting CARs activity could have a potential effect on diabetes and cancer. Identifying environmental toxins and compounds which modulate CAR, through the use of the Tox21 10K compound collection, will be an important step in determining the toxicity and potential therapeutic effects these factors will have on the human body.
Tox21 Assay Protocol Summary: A double-stable (hCAR and CYP2B6-2.2kb) transfected cell line, derived from human hepatoma (HepG2) cells, was utilized for the duration of the quantitative high-throughput screens. The HepG2-CYP2B6-hCAR cells suspended in DMEM culture medium supplemented with 10% FBS, 5 ug/mL blasticidin, 0.5 mg/mL geneticin, 100 U/mL penicillin and 100 ug/mL streptomycin were dispensed at 2500 cells/4 uL/well in 1536-well white solid bottom plates using a Multidrop Combi. After the assay plates were incubated at 37 C/5% CO2 for 4 hrs, 23 nL of compounds at 15 concentrations (from 5-48 columns) or positive control (from 1 to 4 columns) were transferred to the assay plates using a Pintool station. One uL of CITCO, was added using a Flying Reagent Dispenser to generate a final concentration of 50 nM CITCO inside each well. After a 24 hr incubation period at 37 C/5% CO2, four uL of ONE-Glo reagent was added into the assay plates using a Flying Reagent Dispenser. After a 30 min incubation period at room temperature, the luminescence intensity in the assay plates was measured using a ViewLux plate reader.
On the % scale 0 is the no-effect control and ±100 the full control effect.

| Compound | activity, negative = inhibition |
| --- | --- |
| C[C@@H]1NC(=O)[C@@H](N)CNC(=O)[C@H](C2CCNC(N)=N2)NC(=O)/C(=C/NC(N)=O)NC(=O)[C@H](CNC(=O)C[C@@H](N)CCCN)NC1=O (stereo not given in full) | -10.7% [at 0.349 µM] (inactive) |
| CN(C)CCCN(C)C | -1.01% [at 8.39 µM] (inactive) |
| CC(=O)Nc1ccc(OCCOCCOc2ccc(NC(C)=O)cc2)cc1 | 51.5% [at 42.5 µM] (inactive) |
| C=C(C)C(=O)OCCOC1CC2CC1C1C=CCC21 (stereo not given) | 3.88% (inactive) |
| CC/C=C\CCCCCCCCCCOC(C)=O | -7.18% (inactive) |
| CCCCCCCCCCCCCC(=O)OCC | 0.999% (inactive) |
| c1coc(Cn2cccc2)c1 | -3.99% (inactive) |
| NNC(=O)CCCCC(=O)NN | -4.93% (inactive) |
| Cc1ccc(O)c(C(=O)c2ccccc2)c1 | 39.7% (inactive) |
| CCCCC(O)/C=C(C)/C=C/C=C/C(=O)N1CCCC1=O (stereo not given) | 14.8% [at 42.5 µM] (inactive) |
| COC(C)(C)CC(C)=O | -16.3% (inactive) |
| CC(C)(C)OC(=O)c1ccccc1C(=O)O | 0.896% (inactive) |
| CC(C)(C)C(=O)NCCCC(=O)O | 13% [at 42.5 µM] (inactive) |
| CN(C)c1cc(NC(=O)CNC(C)(C)C)c(O)c2c1C[C@H]1C[C@H]3[C@H](N(C)C)C(=O)C(C(N)=O)=C(O)[C@@]3(O)C(=O)C1=C2O | -0.171% [at 42.5 µM] (inactive) |
| CC(O)CCCCn1c(=O)c2c(ncn2C)n(C)c1=O (stereo not given) | 17.4% [at 42.5 µM] (inactive) |
| CC(C)OCCO | 6.77% (inactive) |
| CC(C)(O)c1ccc(C(C)(C)O)cc1 | 5.73% (inactive) |
| O=C1c2ccccc2C(=O)N1CO | 13.9% (inactive) |
| CCCCC(CC)CCC(CC(C)C)OS(=O)(=O)O (stereo not given) | -6.86% (inactive) |
| C/C(Cl)=C/CCl | 4.25% (inactive) |

| Compound | activity, negative = inhibition |
| --- | --- |
| CCCCN(CCCC)CCCCCCN(CCCC)CCCC | -3.33% (inactive) |
| CC(=O)c1c(C)cc(C(C)(C)C)cc1C | -8.1% (inactive) |
| NNC(=O)OCc1ccccc1 | 64.8% (inactive) |
| CCCCOCCCC | -13.6% (inactive) |
| CCCc1ccc(O)c(OC)c1 | -5.7% (inactive) |
| CCCc1ncc(C(=O)O)s1 | -11.7% [at 42.5 µM] (inactive) |
| CC[N+](C)(CC)CC | -12.7% (inactive) |
| COc1cc(C(=O)NC2CCCNC2)cc(OC)c1OC (stereo not given) | 21.7% [at 42.5 µM] (inactive) |
| CCCCCCC(O)CO (stereo not given) | -4.93% (inactive) |
| CN1CCN(C(=O)C2CCCCC2)CC1 | 0.49% [at 42.5 µM] (inactive) |
| CCc1ncc(C)[nH]1 | 18.6% (inactive) |
| c1cc2ccc3ccc4ccc5cccc6c(c1)c2c3c4c56 | 27.3% [at 3.26 µM] (inactive) |
| CCOC(=O)c1ccc(N(C)C)cc1 | 199% (inactive) |
| Cc1cc2c(cc1CC(=O)c1sccc1S(=O)(=O)Nc1onc(C)c1Cl)OCO2 | 9.99% [at 42.5 µM] (inactive) |
| NCC1CCC(C(=O)Oc2ccc(CCC(=O)O)cc2)CC1 (stereo not given) | -28.1% [at 42.5 µM] (inactive) |
| O=C(O)CCC(=O)Nc1ccc(S(=O)(=O)Nc2nccs2)cc1 | -24.2% [at 42.5 µM] (inactive) |
| O=C(O)COc1ccc2ccccc2c1 | 38.2% (inactive) |
| Cc1cc(C)c(C)c(C)c1 | -6.23% (inactive) |
| CCCCCCCC(=O)N(C)C | 26.9% (inactive) |
| Cc1ccc(O)c([N+](=O)[O-])c1 | 3.36% (inactive) |
